We go through 100 compounds from PubChem BioAssay AID1063 (University of Pittsburgh Molecular Library Screening Center, 2008).

Among all 200,000 compounds or so, about 18,000 (9%) were called active. What follows is part of a selection rich in actives, with near analogues and random picks from the rest. Values without a mark were called inactive. Cut-off read from the data, not from the text of the source: active = inhibition above about 50%; inactive = the rest.

As a reminder, the inhibition is the drop in the measured response relative to a control, in per cent.

The assay in a line: Leishmania major promastigote growth inhibition, primary screen (AID 1063).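 Note: promastigotes grown with compound for 44 hours at 28 °C.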 The settings on record: Leishmania major promastigotes, resazurin fluorescence viability; at 10 µM; hits give high values. For orientation: Alamar Blue is a resazurin reagent that responds to reducing activity.
In the case of `CCC(=O)Nc1cc(C(F)(F)F)ccc1N1CCCC1`, the inhibition is -2.29%. Consider `CCn1c(/C=C/c2ccc([N+](=O)[O-])o2)nc2ccccc2c1=O`, for which the inhibition is 100% (active). To `CCCCCc1nnc(NC(=O)c2ccc(=O)n(C)n2)s1` belongs 1.57%. With `N#CC1=C(N)Oc2c(sc3ccccc23)C1c1ccco1` (stereo not given), the inhibition was 9.33%. In the case of `COc1ccc(C)cc1NC(=O)Nc1ccccc1SC`, the inhibition is 10.1%.

For `O=c1c(-c2ccccc2)cnc2n1CCS2`, the inhibition was -5.22%. To `CCCNS(=O)(=O)c1ccc2c(c1)CCCN2C(C)=O` belongs -1.63%. For the compound `CCCN(C(=O)CSc1nnnn1C)c1c(N)n(Cc2ccccc2)c(=O)[nH]c1=O`, the inhibition was -5.81%. To `O=c1c2cc3c(=O)n(CC4CCCO4)c(=O)c3cc2c(=O)n1CC1CCCO1` (stereo not given) belongs -5.65%. Consider `CCOc1ccc(C(O)Cn2c(=N)n(CCN3CCCCC3)c3ccccc32)cc1` (stereo not given), for which the inhibition is 80.6% (active). With `COc1cccc(-c2cc(C(=O)N/N=C/c3ccc(OC)c(COC(C)=O)c3)c3ccccc3n2)c1`, the inhibition is 10.4%. In the case of `CCN1CCCC1CNc1ncnc2c1[nH]c1ccc(F)cc12` (stereo not given), the inhibition was 78.6% (active). Turning to `COCCNc1cc(NCCOC)c([N+](=O)[O-])cc1[N+](=O)[O-]`, the inhibition was 32.9%. As for `O=C(Nc1nnc(C2CC2)s1)c1ccccn1`, the inhibition is 84.9% (active). For `O=C(CSc1ccc([N+](=O)[O-])cn1)Nc1ccc(N2CCOCC2)cc1`, the inhibition was -2.33%. On to `CC(C)CC[n+]1ccn(C2=C([O-])c3ccccc3C(=O)/C2=N\S(=O)(=O)c2ccccc2)c1`, for which the inhibition is 77.1% (active).

With `CCOC(=O)c1sc(NC(=O)CCN2CCOCC2)c(C(=O)OCC)c1C`, the inhibition was 7.86%. The value for `CCOC(=O)c1c(-c2cccc(C)c2)csc1NC(=O)c1c(-c2ccccc2)noc1C` was 1.98%; that for `Cc1cccn2c(=O)c3cc(C(=O)N4COCC4(C)C)n(C)c3nc12` was 89.9% (active); that for `Cn1cnnc1SCc1nnc(-c2ccccc2Br)o1` was -7.2%. As to `Cc1ccccc1-c1n[nH]c(=S)n1C`, the inhibition was -18.2%.

For `Cc1cc(NC(=O)CN2C(=O)NC(C)(CCc3ccccc3)C2=O)no1` (stereo not given), the inhibition is 2.34%. The value for `CC(=O)Nc1cccc(C(=O)Nc2nc(C)cs2)c1` was 11.8%; that for `CCCCc1nc(NCc2ccccc2)c(C#N)c2c1CCCC2` was 40.6%; that for `CC(C)(C)n1nnnc1C(c1ccc(F)cc1)N1CCN(Cc2ccc3c(c2)OCO3)CC1` (stereo not given) was 48.1%. For `CC1=C/C(=N\OS(=O)(=O)c2ccccc2)C=CC1=O`, the inhibition is 100% (active).

On to `O=C(NNC(=S)Nc1ccc(Br)cc1Cl)c1ccco1`, for which the inhibition was 0.76%. As to `CCOc1ccc(C(=O)NC(=S)Nc2ccc(N3CCOCC3)c(Cl)c2)cc1[N+](=O)[O-]`, the inhibition was 100% (active). `CCOc1ccc(NC(=S)NC(=O)/C=C/c2ccc(OC)cc2)c([N+](=O)[O-])c1`: the inhibition was -5.29%.

Consider `S=c1[nH]nc(/C=C/c2ccccc2)o1`, for which the inhibition is -11.6%. For `CCNC(=O)CC1C(=O)N(c2ccc(F)cc2)C(=O)N1Cc1cccs1` (stereo not given), the inhibition was -6.2%.

On to `COc1ccc(NC(=O)COc2ccc(C(=O)OCC(=O)N(C)C3CCS(=O)(=O)C3)cc2OC)cc1` (stereo not given), for which the inhibition is 2.14%.

Take `COc1ccc(-n2cnnc2SCC(=O)Nc2cccc([N+](=O)[O-])c2)cc1`: the inhibition was -9.51%. On to `CCCCOc1ccc(C(=O)NCc2ccco2)cc1`, for which the inhibition was -3.02%. The value for `Oc1c(C(c2ccccn2)N2CCOCC2)ccc2cccnc12` (stereo not given) was 5.34%; that for `O=[N+]([O-])c1ccc(N/N=C2/CCCCC2c2ccccn2)c([N+](=O)[O-])c1` (stereo not given) was 2.5%; that for `CC(C)CCN1CCN(Cc2cn[nH]c2C2CCCCC2)CC1CCO` (stereo not given) was 24.3%. For the compound `CN1CCN(NC(=O)c2ccc(S(=O)(=O)N3CCCCCC3)cc2)CC1`, the inhibition is -0.39%. Turning to `CC(NC(=O)Nc1ccc2c(c1)OCO2)c1ccncc1` (stereo not given), the inhibition was -3.06%. As to `CC(C)(C)c1ccc(C(=O)NCc2nnc(SCC(=O)N3CCCc4ccccc43)n2-c2ccccc2)cc1`, the inhibition is -4.1%. To `COc1ccccc1C1=Nc2cccc3cccc(c23)N1` belongs 69.7% (active); to `CN(CCOc1ccc(Br)cc1)CC(=O)Nc1cccc(S(=O)(=O)NC2=NCCC2)c1`, -1.24%; to `CCNC(=O)c1ccc(OCC(=O)Nc2ccc(F)cc2)c(OC)c1`, 0.66%.

Regarding `CC(C)(C)C(=O)Nc1ccc(C(=O)N/N=C/c2ccccc2OC(=O)c2ccc(Cl)cc2Cl)cc1`, the inhibition is 40.8%. With `CCOc1ccc(NC(=O)CN(C)CC(=O)NC(C)c2ccccc2)cc1OCC` (stereo not given), the inhibition was -1.35%. In the case of `O=C(COc1ccc(NC(=O)c2ccccc2[N+](=O)[O-])cc1)c1ccc(F)cc1`, the inhibition is -3.68%. For the compound `CCN(CC)c1ccc2c(Nc3ccccc3)c(C=O)c(=O)oc2c1`, the inhibition was -4.13%.

Consider `N/C(=N\OC(=O)COc1ccc([N+](=O)[O-])cc1)c1ccc(Br)cc1`, for which the inhibition was -2.89%. The value for `Cc1c(CN2CCCC(C(=O)c3cccc(Cl)c3)C2)c(=O)n(-c2ccccc2)n1C` (stereo not given) was 16.8%; that for `COc1ccc2c(c1)C=CC1(O2)N(CCO)c2ccccc2C1(C)C` (stereo not given) was 99.2% (active). As to `CCCCOc1ccc(-c2nnc(-c3ccco3)o2)cc1`, the inhibition is -7.38%.

In the case of `CCOC(=O)C1=C(c2ccc(OC)cc2)C(=O)c2ccccc2C1=O`, the inhibition is 101% (active). On to `COCCCNC(=S)N1CCCC(c2nc3cc(C)c(C)cc3[nH]2)C1` (stereo not given), for which the inhibition was 0.93%. The value for `Cc1ccc(Cl)cc1-c1ccc(/C=N/n2cnnc2)o1` was 64.2% (active); that for `Cc1cc(C2=NNC(=Nc3ccc(S(=O)(=O)N4CCOCC4)cc3)SC2)c(C)n1CC1CCCO1` (stereo not given) was -7.5%; that for `CN(C)c1ccc(C2Nc3ccccc3C(=O)N2NS(=O)(=O)c2ccccc2)cc1` (stereo not given) was 3.72%. In the case of `Cc1c(C(N)=O)sc2ncn(CCOc3ccccc3)c(=O)c12`, the inhibition is 15.6%. As to `Cc1ccc(-c2nn(-c3ccccc3)cc2/C=C/C(=O)Nc2cccc(S(N)(=O)=O)c2)cc1`, the inhibition was -2.89%. For the compound `O=C(c1ccncc1)c1ccc([N+](=O)[O-])cc1`, the inhibition is 5.83%. Take `COCCNC(=O)/C(C#N)=C/c1cccc(OCc2ccccc2)c1`: the inhibition was 47%.

On to `CCOC(=O)C1CCCN(C(=O)c2sc3nc(C)nc(N4CCOCC4)c3c2C)C1` (stereo not given), for which the inhibition is -2.76%. Turning to `COC(=O)CSc1nc(C2CC2)nc2ccccc12`, the inhibition is -7.75%.

For the compound `Clc1cccc(N=C2NN=C(c3ccc4c(c3)OCCO4)CS2)c1`, the inhibition was 4.41%. To `COc1ccc(C(=O)Oc2cc(/C=N/NS(=O)(=O)c3ccc(C)cc3)ccc2OC)cc1` belongs 0.27%; to `CCOCC(=O)Nc1ncc(S(=O)(=O)c2ccc([N+](=O)[O-])cc2)s1`, 20.7%; to `Cc1ccsc1C1C(C#N)=C(N)OC2=C1C(=O)CC(C)C2` (stereo not given), 5.83%. Regarding `FC(F)(F)c1cccc(NC(=S)Nc2cccc(Cl)c2)c1`, the inhibition was 75.6% (active). For `CCOC(=O)N1CCN(S(=O)(=O)c2cc(Br)cc3c2N(C(=O)C2CC2)CC3)CC1`, the inhibition was -13.7%.

For the compound `COc1ccc(NC(=O)N2CCC(Cc3ccccc3)CC2)cc1`, the inhibition was -0.62%. Consider `CN1C(=O)/C(=N/OC(=O)c2ccccc2Br)c2ccccc21`, for which the inhibition is -16.5%. As for `CC(C)C(C)(C#N)NC(=O)CSc1nncn1-c1ccccc1` (stereo not given), the inhibition is -0.78%. The value for `O=C1N(Cc2ccc3c(c2)OCO3)c2ccccc2C1(O)c1c[nH]c2ccccc12` (stereo not given) was 88.9% (active); that for `O=C(COC(=O)c1ccc(O)cc1)Nc1nccs1` was 3.69%. Consider `CCOc1ccc(C(c2c(C)[nH][nH]c2=O)c2c(C)[nH][nH]c2=O)cc1OCC`, for which the inhibition is 22.5%. With `O=C(Cn1cc(/C=N/NC(=O)c2cccc(C(F)(F)F)c2)c2ccccc21)Nc1ccc(F)cc1`, the inhibition is 6.06%. Regarding `CCn1c(CSCc2c(Cl)cccc2Cl)n[nH]c1=S`, the inhibition was 81.2% (active).

Consider `Cc1ccc(Cl)c(NC(=O)CN2CCN(C=O)CC2)c1`, for which the inhibition was -1.88%.

Turning to `C=CCC(C(=O)c1ccccc1)[N+](C)(C)CC=C` (stereo not given), the inhibition is -3.06%. In the case of `CC(CC(=O)Nc1ccccc1)n1ccnc1` (stereo not given), the inhibition is -7.2%. Consider `Nc1cccc(CCc2nc3ccccc3[nH]2)c1`, for which the inhibition was -2.96%.

Take `O=C(Nc1ccc(Br)cn1)c1ccc([N+](=O)[O-])cc1Cl`: the inhibition is 13.7%. In the case of `CN1CCN(CC(=O)Nc2sc3c(c2C#N)CCC(C(C)(C)C)C3)CC1` (stereo not given), the inhibition was 100% (active).

With `COc1ccc(S(=O)(=O)N2CCCCC2)cc1Br`, the inhibition is -0.43%. Regarding `O=C1c2ccccc2C2=Nc3ccccc3SC(c3ccccc3F)C12` (stereo not given), the inhibition was 98.3% (active). On to `CC(=O)Nc1ccc(CN2CCN(Cc3ccc(F)c(F)c3)C(CCO)C2)cc1` (stereo not given), for which the inhibition was 6.71%. As for `Cc1ccc(-c2csc3nnc(SCC(=O)NCc4ccco4)n23)cc1`, the inhibition was -1.56%. For the compound `CC(=O)Nc1nc2ccccc2n1Cc1ccc(C)cc1`, the inhibition was 88.6% (active). As to `O=C(CCN1C(=O)c2ccncc2C1=O)Nc1cc(F)ccc1F`, the inhibition was -6.67%.

Take `CC(C)Cn1c(N)c(C(=O)COC(=O)CN2C(=O)C3CC=CCC3C2=O)c(=O)n(C)c1=O` (stereo not given): the inhibition was 0.69%. As for `Cn1c(=O)c2c(nc(SCC(=O)Nc3ccccc3N3CCCCC3)n2C)n(C)c1=O`, the inhibition was 31%. Consider `OC(COc1ccc2c(c1)CCC2)CN1CCN(c2cccc(Cl)c2)CC1` (stereo not given), for which the inhibition is 98.7% (active).

For `CCn1cc(-c2cc(C(=O)O)on2)c(C)n1`, the inhibition was -3.4%. Consider `N=C1C(c2nc3ccccc3s2)=C(O)CN1NC(=O)c1ccc([N+](=O)[O-])cc1`, for which the inhibition was -3.94%. For the compound `O=C(Nc1ccccc1Cl)c1ccc2nsnc2c1`, the inhibition is -3.57%.

Consider `COc1ccc(C(CCNCc2ccccc2F)c2ccc(F)cc2)cc1` (stereo not given), for which the inhibition is 78.9% (active). Consider `CCc1c(O)nc(SCC(=O)N2CCCCC2)n(-c2ccccc2C)c1=O`, for which the inhibition is 1%.

As to `Cc1ccc(C(=O)COC(=O)CCCC(=O)NC2CCCCC2)cc1[N+](=O)[O-]`, the inhibition is 33.2%. For the compound `CC(C)(C)NC(=O)NC(=O)COC(=O)Cc1ccc(Cl)cc1Cl`, the inhibition is -4.1%. Regarding `N=c1c2c(-c3ccccc3)c(-c3ccccc3)n(Cc3ccccc3)c2ncn1CCCO`, the inhibition is 100% (active). Consider `CN1CCN(C(=O)/C(=C\c2ccc3c(c2)OCO3)NC(=O)c2cccs2)CC1`, for which the inhibition is -8.78%.
